The text below walks through data of PubChem BioAssay AID2314 (National Center for Advancing Translational Sciences (NCATS), 2010).

About 37,000 (12%) of roughly 300,000 compounds were called active. The full list was thinned out, with actives kept by preference. Unmarked numbers belong to inactive results. No stated cut-off is given here; in the data, active means max response mostly above about 13% (no sharp cut-off); inactive means mostly below about 14%.

The nature of the assay: Cycloheximide Counterscreen for Small Molecule Inhibitors of Shiga Toxin. Further: read at 38.3 µM for the half of the compounds with a filed dose; 0% is about no effect. Conditions: cell reporter, cycloheximide protein synthesis inhibition counterscreen; hits give high values.
Turning to `COc1cccc(CNC(=O)C2CC(=O)N(C3CCCCCCC3)C2)c1` (configuration not stated), the max response was 24.6%.
Then `O=C(CN(c1ccc2c(c1)OCCO2)S(=O)(=O)c1ccccc1)Nc1ccc2c(c1)OCO2`, with 11.4%; and `CCOc1ccc(NC(=O)Nc2cc(C)on2)cc1`, with 43.6% (active); and `CCOC(=O)/C=c1\s/c(=C\c2ccc(C#N)cc2)c(=O)n1CC(=O)Nc1cccc(C)c1C`, with -1.86%.
Then `Cc1ccc(N(C(=O)C(F)(F)F)C(C(=O)NC2CCCCC2)c2ccncc2)cc1C` (configuration not stated), with -3.75%; and `Cn1nnc(NC(=S)NC(=O)c2ccccc2)n1`, with 10.8%; and `COC(=O)C1C(=O)c2c([nH]c(C(=O)OCCSC)c2C)CC1C` (configuration not stated), with 51.7% (active).
Then `CCCc1nc2oc3c(OCC)ncnc3c2c2c1COC(C)(C)C2`, with -2.02%; and `CCn1cc(C(=O)NCCCN2CCCCCC2)c(=O)c2cc(S(=O)(=O)N3CCc4ccccc4C3)ccc21`, with -1.21%; and `O=C(c1n[nH]c2c1CCC2)N1CCCC(Nc2cccc(F)c2)C1` (configuration not stated), with 10.7%.
Regarding `COc1ccc(-n2ncc3c2CC(C)(C)CC3NC(=O)CCc2c(C)nn(C)c2C)cc1` (configuration not stated), the max response was 0.573%.
Then `CNC(=O)/C(=C\C=C\c1ccccc1)NC(=O)c1ccc([N+](=O)[O-])cc1`, with -1.68%; and `O=C(Nc1nnc(-c2ccccc2F)s1)c1ccccc1F`, with 17.9% (active).
Then `Cc1cc(NC(=O)CCC(=O)N(CC(=O)NC2CCCC2)c2ccc(F)cc2)no1`, with -7.13%; and `CCNC(=S)NNC(=O)c1ccc2ncccc2c1`, with 23.2%.
Then `NS(=O)(=O)c1ccc(CNC(=O)c2ccc(Cl)cc2[N+](=O)[O-])cc1`, with -0.486%; and `CCn1c(Cc2cccs2)nnc1SCC(=O)c1ccc(C)cc1`, with 35.4% (active).
As to `O=C(c1c(F)cccc1Cl)N1CCN(S(=O)(=O)c2ccc3c(c2)OCCCO3)CC1`, the max response is -1.76%.
Then `NS(=O)(=O)c1cc(C(=O)NCCOc2ccccc2)c(Cl)cc1Cl`, with -1.96%.
For `Cc1cc([N+](=O)[O-])ccc1NC(=O)c1ccc(NC(=O)C(C)C)cc1`, the max response is 5.74%.
As to `COc1ccc(N2C(=O)/C(=C\c3ccco3)N=C2SCC(N)=O)cc1Cl`, the max response was 1.81%.
Then `CCOC(=O)c1ccc(NC2Nc3cc(C)nn3S2)cc1` (configuration not stated), with 5.82%; and `CC(C)C(=O)Nc1c2c(nn1-c1ccccc1)CSC2`, with -1.75%.
Then `COc1cccc(CNc2nc3nc4c(c(=O)n3[nH]2)CCC4)c1`, with -3.21%.
Then `FC(F)(F)c1ccnc(Oc2ccc(C3=NCCS3)cc2)c1`, with 42.3% (active); and `COc1ccc2oc(-c3cccc(NC(=O)CSc4ccc(Cl)cc4)c3)nc2c1`, with 14.3% (active); and `CCC(C(=O)Nc1ccc(C(C)C)cc1)c1ccccc1` (configuration not stated), with -1.28%.
On to `C=CCOc1ccc(C(=O)Nc2ccccc2C(=O)N2CCCC2)cc1`, for which the max response was -1.61%.
As to `O=C(COc1ccc(S(=O)(=O)N2CCCCC2)cc1)NCc1ccccn1`, the max response is 0.485%.
Regarding `O=C(NCc1ccc(F)cc1)C1CCN(C(=O)Nc2ccc(F)cc2)CC1`, the max response was -0.971%.
Then `O=C(Cc1ccc(Cl)cc1)NC1CCS(=O)(=O)C1` (configuration not stated), with -0.92%; and `[O-][N+]12CCCCC1CCCC2CO` (configuration not stated), with -2.81%; and `CCOC(=O)N/N=C/c1cccnc1`, with 11.3%.
Take `O=S(=O)(NCc1cccnc1)c1ccc(Br)s1`: the max response was -6.09%.
Then `O=C(CC(=O)N/N=C\c1cccc(Cl)c1Cl)NCc1ccccc1`, with 8.71%; and `CSc1ccccc1OCc1cc(C(=O)N(C)CCc2c(C)n[nH]c2C)no1`, with 15.1%; and `COc1ccccc1N1CCN(C(=O)CSc2nnc(-c3ccoc3C)o2)CC1`, with -1.64%.
Then `Oc1ccc(Br)cc1C=Nc1ccc2[nH]ncc2c1`, with -2.62%; and `O=C(NCc1ccccn1)[C@]1(C(F)(F)F)C[C@H](CCc2ccccc2)CCCO1`, with -4.95%; and `Cc1ccc(S(=O)(=O)c2c[nH]c3ccc(Cl)cc3c2=O)cc1`, with -0.873%.
Then `COC(=O)c1sccc1NN1C(=O)c2ccccc2C1=O`, with 28.6% (active).
On to `Cc1cc(C)nc(NC(=O)Nc2ccccc2C(F)(F)F)n1`, for which the max response was 25.8% (active).
Then `O=C(Nc1ccc(NC(=O)c2ccco2)c(Cl)c1)c1cccc([N+](=O)[O-])c1`, with 5.37%; and `Cc1cc(F)ccc1N1CCC(N2CCN(C)C(CCO)C2)CC1` (configuration not stated), with -1.8%; and `O=C(Cc1cccc2ccccc12)Nc1ccc2oc(-c3ccccc3)nc2c1`, with 51.7% (active).
Then `Cc1cccc(NC(=S)N2CCCC(c3nc4ccccc4[nH]3)C2)c1` (configuration not stated), with 2.24%.
Then `Cc1cc(C(=O)N/N=C/c2ccccn2)c2ccccc2n1`, with -8.99%.
Regarding `CCOC(=O)c1c(NC(=O)/C=C/c2ccco2)sc(C)c1C`, the max response is -2.54%.
Then `O=C(NNS(=O)(=O)c1ccc(F)cc1)C1CCCCC1`, with -1.22%; and `COc1cccc(C(=O)Nc2cc3c(cc2Br)OCCCO3)c1`, with 86.1% (active); and `COCCNC(=O)COc1ccc(C)c(C)c1`, with 9.18%.
Then `CC(C)(C)c1ccc(NC(=O)COC(=O)CCc2nc3ccccc3c(=O)[nH]2)cc1`, with 14.2% (active).
`Cn1c(=O)c(=O)n(C)c2cc(S(=O)(=O)CCC(=O)N3CCCCC3)ccc21`: the max response was -2.58%.
Then `O=C(COC(=O)c1cc(=O)[nH]c2ccccc12)Nc1nc(-c2cccc(Br)c2)cs1`, with 0.762%; and `C=CCC1(C#N)C(=S)NC(C)=C(C(=O)OCC)C1c1ccccc1` (configuration not stated), with -1.77%.
Then `O=C(Nc1ccc(NC(=O)c2ccccc2F)cc1)c1ccccc1F`, with 12.7%.
Then `CCc1ccc(-c2nnn(Cc3nc4ccccc4s3)n2)cc1`, with 38.7% (active); and `O=C(Cn1cnc2c(cnn2-c2ccc(F)cc2)c1=O)NCCc1ccccc1`, with -1.32%; and `CCc1c(C)sc(NC(=O)c2cccs2)c1C(N)=O`, with 63.8% (active).
For `COC(=O)CSc1nnc(-c2cccnc2)o1`, the max response is 12.2%.
In the case of `CCOc1cc(CNn2c(C)nnc2SCC(=O)NC(C)(C)C)ccc1OCC(=O)NC(C)(C)C`, the max response was -1.88%.
Then `O=C(Nc1ccccc1-c1ccccc1)c1cccs1`, with 5.16%.
